Laboratory results as given in PubChem BioAssay (NCATS).
Unmarked numbers belong to inactive results. Active and inactive are the calls of the source. Calls follow the shape of the dose curve; as a rule, active = well fitted curve in the direction sought with a large enough effect; inconclusive = small, poorly fitted or top-dose-only effect, or another doubt; inactive = no such curve, though single readings can be large or run the other way.

Experiment: qHTS for ATAD5 Agonist screened against the NCATS CANVASS Library (AID 1347367);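 also: luciferase reporter driven by ATAD5 which rises upon DNA damage; 0% is about no effect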
Details: HEK293T ATAD5-luciferase reporter, luminescence, 16 h; series mostly up to 46.1 µM; activation: at the top concentration
Outline: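 Step one plated reporter cells and let them acclimate 5hr. Step two pinned compounds with MMS as positive and 0.46% DMSO as negative control. After 16hr incubation, fluorescence viability then luminescence were read.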

| SMILES | activation | Potency |
| --- | --- | --- |
| O[C@H]1C=C2[C@H]3CN(Cc4cc5c(cc43)OCO5)[C@H]2C[C@@H]1O | 8.32% | – |
| CC[C@@H](c1cc(OC)c(OC)cc1OC)[C@H](C)[C@@H](/C(C)=C/c1cc(OC)c(OC)cc1OC)c1cc(OC)c(OC)cc1OC | – | inactive |
| C/C=C/c1cc2c(c(=O)o1)C(=O)[C@@H](O)[C@H](C)O2 | 6.8% | – |
| COc1cc2c(cc1OC)[C@@H](c1ccc3c(c1)OCO3)C(C)[C@@H](C)C2=O (some centres not stated) | -1.89% | – |
| CC(C)[C@@H]1CC(=O)c2coc3c2[C@H]1C[C@@H](C)C3=O | -2.15% | – |
| COc1cc2oc3ccccc3c(=O)c2cc1OC | 10.8% [at 91.4 µM] | – |
| O=C1CCC(=O)N(O)CCCCCNC(=O)CCC(=O)N(O)CCCCCNC(=O)CCC(=O)N(O)CCCCCN1 | 7.68% | – |
| C=C1C[C@H]2O[C@@H]3[C@@H]4[C@H](CC[C@@](C)(O)[C@@H]42)[C@H](C)COC3(C)[C@@H](OC(=O)CCCCCCC)C[C@H]1O (some centres not stated) | 0.477% | – |
| C[C@H](CCC(O)C(C)(O)CO)[C@@]1(O)CC[C@@]2(C)C3=C(CC[C@@]21C)[C@@]1(C)CCC(OC(=O)CCC(=O)O)C(C)(C)[C@@H]1CC3 (some centres not stated) | -0.457% | – |
| COc1cc(C2C3=C(Cc4cc5c(cc42)OCO5)C(=O)OC3)cc(OC)c1OC (configuration not stated) | 17.2% | – |
| CO[C@@H]1[C@H](O)[C@@H](C)O[C@@H](OC[C@@H]2C(C)OC(=O)/C=C/[C@H](C)C(O[C@@H]3O[C@H](C)CC4(OC(=O)O[C@@H]4C)C3O)[C@@H](C)CC(C)C(=O)/C=C/[C@H]3OC23)[C@@H]1OC (some centres not stated) | -3.34% | – |
| C=C[C@@](C)(O)CC[C@@H]1[C@@]2(C)CCCC(C)(C)[C@@H]2CC[C@@]1(C)O | -1.32% | – |
